Records with an inconclusive call do not appear. Calls of active or inactive are those of the source. Calls come from the whole dose curve; as a rule, active = well fitted inhibition curve with a large enough effect; inconclusive = small, poorly fitted or top-dose-only effect; inactive = no such curve, though single readings can be large or run the other way.
biological target: Luciferin 4-monooxygenase (Photinus pyralis) (UniProt P08659); assay: Confirmatory firefly luciferase (FLuc) qHTS assay for identification of artifact compounds; details: purified FLuc enzyme, luminescence, 5 min; series mostly up to 38.9 µM
Procedure, shortened: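 Purified Photinus pyralis luciferase (10 nM) with D-luciferin and ATP each 10 uM, pH 7.6 Tris-acetate; compounds preincubated 15 min with substrate, 5 min after enzyme; luminescence normalized to no-enzyme and DMSO, 4-parameter Hill fit.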

Potency, inactive:
COc1cccc(C2c3c(ncn(-c4cccc(C#N)c4)c3=N)Oc3ccc4ccccc4c32)c1 (stereo not given)
C[C@@H]1OC(OC2C(OC3CC[C@@]4(C)C5CC=C6C7CC(C)(C)CC[C@@]7(C(=O)O)CCC6(C)C5(C)CCC4[C@]3(C)CO)OCC(O)C2O)C(O)C(O)C1O (stereo not given in full)
COc1ccccc1NC(=O)CSC1=Nc2ccccc2C2=NC(CC(=O)NCc3ccccc3)C(=O)N12 (stereo not given)
CCCS(=O)(=O)N1CC(=O)N(c2ccc(C)cc2C)C(C)(C(=O)NC2CCCCCC2)C1 (stereo not given)
CC(C)(C)C(=O)OCC(=O)[C@H]1CC[C@H]2[C@@H]3CCC4=CC(=O)CC[C@]4(C)[C@H]3CC[C@]12C
COc1ccc(-c2cc(C(=O)Nc3cc(C(F)(F)F)ccc3Cl)no2)cc1
Cc1ccccc1NS(=O)(=O)c1ccc2[nH]c3c(c2c1)CCCCC3
O=C(O)Cc1cc(F)c(S(=O)(=O)N2CCN(S(=O)(=O)c3ccc4c(c3)OCCO4)CC2)cc1F
Cc1c(C(=O)N(C)C)sc2c1c(=O)n(-c1ccc(Cl)cc1)c(=O)n2Cc1ccccc1F
COc1ccc(OC(=O)c2nc(SCc3ccccc3C)ncc2Cl)cc1
CC(C)=CCC/C(C)=C/C=O
CCOc1ccc(OCC(=O)NCCS(=O)(=O)N2CCN(c3cccc(Cl)c3)CC2)cc1
Cc1c(CCNC(=O)Cc2ccc(F)cc2)sc2nc(-c3ccc(F)cc3)nn12
O=C1CCc2cc([S+](=O)([O-])NC3CCOCC3)ccc2N1
O=C1Nc2ccccc2/C1=C\c1ccc(O)cc1
CCc1ccc(NC(=O)CN2C(=O)C3(SCC(=O)N3c3ccc(F)c(F)c3)c3ccccc32)cc1 (stereo not given)
COc1ccc(-n2c(=O)c3ccc(C(=O)NCc4ccc(C)cc4)cc3n(Cc3ccc(Cl)cc3)c2=O)cc1
CCOc1ccc2c(c1)C(C)=CC(C)(C)N2
Cc1cccc(NC(=O)COC(=O)CCCC2=NS(=O)(=O)c3ccccc3N2)c1
O=S(=O)(c1ccc2c(c1)OCCO2)N1CCN(S(=O)(=O)c2c(F)cccc2F)CC1

Reference: PubChem BioAssay AID1845227 (National Center for Advancing Translational Sciences (NCATS), 2023)
